The results in this text go back to the OligoGym collection.
Also: reference of the scale not given here.

The test addresses CDC23. Kind of test: pooled miR-30 sensor sort-seq; sequence = guide strand. The settings on record: shRNA.
In turn, TATATTTGATGTAACACTGGGC registered a sensor-assay potency score (higher = more potent) of 0.351. In the case of TAAGAATCAAACATCATTCTGG, the sensor-assay potency score (higher = more potent) worked out at 0.585. TTTATTAAAACAGACCAGCTTG: the sensor-assay potency score (higher = more potent) is -0.155.

Turning to TAAATGCACAACACTTTTGTGC, the sensor-assay potency score (higher = more potent) is -0.535. To TCTATCAACTGCAACTCTGTGT belongs 0.16; to TATAATCCTATCTCCTTGCTTG, 0.291. TAGTTGATTGAGTTTCTCGTAA: the sensor-assay potency score (higher = more potent) is -0.361. To TATAGCTAACAATATAGCCATC belongs -1.75. To TTTGTGCACAAGTTGAAGCTTC belongs -0.382.
